The values that follow come from the supplement of paper PMC8728848.

This is one part of a sample in which the strongest signals are shown more often than they occur.

Common to all, as to assay: glycan array binding signal (z-score within array); higher = stronger binding
What all share (details): glycan notation: IUPAC condensed, linker removed

One assay has as its target GalNAc(b1-3)GlcNAc. The essentials: (§1)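 The Consortium for Functional Glycomics database supplied 3228 glycan arrays, of which those lacking an available protein sequence were dropped. The binding signal, a within-array Z-score, was averaged across arrays of the same protein sequence and across linkers. Negative scores can be read as non-binding.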
A further assay addresses GalNAc(b1-4)GlcNAc. The essentials: as §1
In another assay the target is GalNAc4S6S(b1-4)GlcNAc. Put shortly: as §1
The next assay concerns the target GlcA(b1-3)Gal. Put shortly:
as §1

For a further assay, the target named is GlcA(b1-6)Gal. Put shortly: as §1
Assay [1] addresses GlcNAc(a1-4)Gal(b1-4)GlcNAc(b1-3)Gal(b1-4)Glc. Put shortly:
as §1

The target in assay [2] is GlcNAc(a1-4)Gal(b1-4)GlcNAc(b1-3)Gal(b1-4)[Fuc(a1-3)]GlcNAc(b1-3)Gal(b1-4)[Fuc(a1-3)]GlcNAc. The essentials:
as §1

For assay [3], the target named is GlcNAc(b1-3)Gal(b1-4)GlcNAc. Put shortly:
as §1

In assay [4] the target is GlcNAc(b1-3)Gal(b1-4)GlcNAc(b1-2)[GlcNAc(b1-3)Gal(b1-4)GlcNAc(b1-6)]Man(a1-6)[GlcNAc(b1-3)Gal(b1-4)GlcNAc(b1-2)Man(a1-3)]Man(b1-4)GlcNAc(b1-4)GlcNAc. The essentials:
as §1

The target in assay [5] is Man(a1-2)Man(a1-6)[Man(a1-3)]Man(a1-6)[Man(a1-2)Man(a1-2)Man(a1-3)]Man. The essentials:
as §1

For assay [6], the target named is Neu5Ac(a2-3)Gal(b1-3)GlcNAc(b1-3)Gal(b1-3)GlcNAc. Put shortly: as §1
Assay [7] has as its target Neu5Ac(a2-3)Gal(b1-3)[Fuc(a1-4)]GlcNAc. The essentials: as §1
Assay [8] concerns the target Neu5Ac(a2-3)Gal(b1-4)GlcNAc(b1-2)Man(a1-3)[Neu5Ac(a2-6)Gal(b1-4)GlcNAc(b1-2)Man(a1-6)]Man(b1-4)GlcNAc(b1-4)GlcNAc. The essentials:
as §1

Assay [9] has as its target Neu5Ac(a2-3)Gal(b1-4)GlcNAc(b1-3)Gal(b1-4)GlcNAc(b1-6)[Gal(b1-3)]GalNAc. The essentials: as §1
Assay [10] addresses Neu5Ac(a2-3)Gal(b1-4)[Fuc(a1-3)]GlcNAc(b1-3)Gal. The essentials:
as §1

Assay [11] deals with Neu5Ac(a2-3)Gal(b1-4)[Fuc(a1-3)]GlcNAc6S. Put shortly:
as §1

Assay [12] concerns the target Neu5Ac(a2-6)Gal(b1-4)GlcNAc(b1-2)[Neu5Ac(a2-6)Gal(b1-4)GlcNAc(b1-4)]Man(a1-3)[GlcNAc(b1-4)][Neu5Ac(a2-6)Gal(b1-4)GlcNAc(b1-2)[Neu5Ac(a2-6)Gal(b1-4)GlcNAc(b1-6)]Man(a1-6)]Man(b1-4)GlcNAc(b1-4)GlcNAc. Put shortly: as §1
In assay [13] the target is Neu5Ac(a2-6)Gal(b1-4)GlcNAc(b1-3)Gal(b1-4)GlcNAc(b1-3)Gal(b1-4)GlcNAc(b1-2)Man(a1-3)[Neu5Ac(a2-6)Gal(b1-4)GlcNAc(b1-3)Gal(b1-4)GlcNAc(b1-3)Gal(b1-4)GlcNAc(b1-2)Man(a1-6)]GalNAc. The essentials:
as §1

Assay [14] concerns the target Neu5Gc(a2-8)Neu5Gc(a2-3)Gal(b1-4)GlcNAc(b1-3)Gal(b1-4)GlcNAc. The essentials:
as §1

B1: AT3G44510(29) (Arabidopsis thaliana), F4J341 (protein)
chain: MEEHLQGRIKLHDGRYLAYKERGVPKDDAKFTIVLVHGFGSSKDMNFNVSQELVNEIGIYFVLYDRAGYGESDPNPKRSLKSEAYDVQELADGLEIGSRFYLIGISMGSYTVWSCLKHIPQRLAGVAMVAPVVNFRWPSIPKSLMPKDYRREVAKWSVWIANYFPGLLQWLVTQNMFSTTSMLEKNPVYFNDQDIEVLKHIKGFPMLTKEKLRERGVFGTLRSDFLVAFGDWDFDPADLPDPSLSGPEKGSSSVHIWQGYEDKVMPFQLQRCLCRKLPWIRYHEVPKGGHLIVHYDGICDAILKSLLLGEDLPMYKPKAVITEPA
Take B1: the “glycan array binding signal (z-score)” value with GalNAc(b1-3)GlcNAc is -0.421; with GalNAc(b1-4)GlcNAc, 9.27; with GalNAc4S6S(b1-4)GlcNAc it was -0.488; with GlcA(b1-3)Gal, 1.18; in the assay with GlcA(b1-6)Gal, 0.079; in assay [1], 0.232. The “glycan array binding signal (z-score)” value in [2] is 1.31; in assay [3] it was 0.6; in assay [4] it was 2.5; in assay [5], -0.613; in assay [6] it was -0.556; in [7], -0.723. Besides, the “glycan array binding signal (z-score)” value in [8] is 2.04; in assay [9] it was -0.343; in [10], -0.706; in assay [11], 0.419; in assay [12], -0.785; in assay [13], 2.59. For the same molecule, the “glycan array binding signal (z-score)” value in assay [14] turned out to be 0.206.
